In ChEMBL document CHEMBL1157539, “Thousands of chemical starting points for antimalarial lead identification” (Nature, 2010):

What follows are compounds tested on HepG2 (assay: GSK_TCMDC: Percent inhibition of human HepG2 cell line. Test compounds present at 10uM.).
Type: functional
Compound `O=C(NC1CC1)c1ccc(N2CCN(Cc3ccc(Cl)cc3)CC2)nc1.O=C(O)C(F)(F)F` has an Inhibition of 16%.
With `CCCCCCCN1CC[C@@H](CCCc2ccnc3ccc(OCC4CCCNC4)cc23)[C@@H](CC)C1.Cl` (some centres not stated) the Inhibition was 99%.
`CC[C@H](C)CNC(=O)c1cncc(-c2cccc(CN3CCC(N4CCCC4)CC3)c2)c1.O=C(O)C(F)(F)F` showed an Inhibition of 0%.
For `CN(C)CCC1CCN(CCS(=O)(=O)c2cccc(Nc3ncc(-c4cccc(F)c4)cn3)c2)CC1`, the Inhibition was 59%.
In the case of `CCCN(C(=O)c1ccccc1C)c1nnc(-c2ccccc2C)s1`, the Inhibition is reported as 16%.
For `CCOC(=O)c1cc(=O)c2ccc(OCC#N)cc2o1`, the Inhibition was 2%.
For `O=[N+]([O-])c1ccc(-c2ccc(C=NNc3nc(Nc4ccccc4)nc(Nc4ccccc4)n3)o2)cc1`, the Inhibition was 0%.
Compound `COc1cc(F)c2ncc(F)c([C@@H](O)CN3CCC(NCc4cc5c(cn4)OCCO5)CC3)c2c1.Cl` has an Inhibition of 1%.
Work on `Br.COc1ccc(CCON2C(=N)N=C(N)NC2(C)C)cc1OC` yielded an Inhibition of 64%.
`CNC(=O)c1ccccc1Nc1nc(Nc2cccnc2)ncc1C.Cl` was tested, and the Inhibition was 17%.
`O=C(Cn1cc(C(F)(F)F)cc(Cl)c1=O)N1CCN(S(=O)(=O)c2ccc(Cl)cc2)CC1` showed an Inhibition of 14%.
Compound `Cc1ccc(Nc2ccnc(Nc3ccc(C)c(F)c3)n2)cc1O.Cl` has an Inhibition of 4%.
`CC(C)(C)N1CCC(N(Cc2ccc(-c3ccc(C(F)(F)F)cc3)cc2)C(=O)Cn2c(CCc3cccc(F)c3F)cc(=O)c3cccnc32)CC1.O=C(O)C(O)C(O)C(=O)O` was tested, and the Inhibition was 100%.
In the case of `N#CC1(c2ccccc2)CCN(c2nc(NCCCN3CCCC3=O)nc(N3CCCC4CCCCC43)n2)CC1` (configuration not stated), the Inhibition is reported as 0%.
Compound `COc1cccc(CNC[C@@H](O)[C@H](Cc2ccccc2)NC(=O)c2cc3c4c(c2)c(C(C)C)cn4CCS(=O)(=O)N3C)c1.O=CO` has an Inhibition of 21%.
For `Fc1ccc2[nH]c(-c3ccc(-c4ccc(CN5CCCCC5)cc4)s3)nc2c1.O=C(O)C(F)(F)F`, the Inhibition was 42%.
For `CC(=O)Nc1ccc(C(=O)Nc2cccc(-c3cccc(-c4nc5cccc(C)c5[nH]4)c3)c2)cn1`, the Inhibition was 16%.
Compound `CC(C)OC(=O)c1cccnc1SCC(=O)Nc1ccc(C(F)(F)F)cc1Cl` has an Inhibition of 3%.
In the case of `Cc1cccc2nc(-c3cccc(-c4ccc(NC(=O)Cc5ccon5)cc4)c3)[nH]c12`, the Inhibition is reported as 34%.
Work on `Cc1cc(N[C@@H](CC(C)C)C(=O)Nc2ccccc2)nc(NCC2CCCCC2)n1.O=C(O)C(F)(F)F` yielded an Inhibition of 8%.
`CN1CCN(c2ccnc3ccc(NC(=O)Nc4ccc(-c5ccncc5)c5ccccc45)cc23)CC1` showed an Inhibition of 76%.
Compound `CN(C)CCNC(=O)NC1CN(c2ncnc3cc(-c4ccccc4)sc23)C1.O=C(O)C(F)(F)F` has an Inhibition of 7%.
`CC1CCCN1Cc1cccc(-c2ccc(C(=O)NCCOc3ccccc3)s2)c1.O=C(O)C(F)(F)F` (configuration not stated) gave an Inhibition of 26%.
With `COc1cc(CN2CCC(N3CCc4cc(NC(=O)c5cc(C)on5)ccc43)C2)ccc1F` (configuration not stated) the Inhibition was 1%.
Work on `CCCCCn1c(Sc2ccc(C#N)c([N+](=O)[O-])c2)nnc1-c1cc(OC)cc(OC)c1` yielded an Inhibition of 17%.
For `CC(C)COc1ccc(Cl)cc1Cc1ccc(-c2nc3ccc(Br)cc3[nH]2)o1.Cl`, the Inhibition was 19%.
`C=CCn1c(Sc2ccc(C#N)c([N+](=O)[O-])c2)nnc1-c1ccc(Cl)cc1` showed an Inhibition of 13%.
